# Source: ChEMBL document CHEMBL3433997, “St. Jude Leishmania screening dataset” (2016)
# Target: Glucose transporter (Leishmania mexicana) (UniProt O61059)
# Assay: ST_JUDE_LEISH: Cytotoxicity at 2uM final concentration against transgenic Leishmania Mexicana promastigotes LmGT2 that are glucose transport deficient and complemented with the L. Mexicana glucose transporter 2. Activity is measured by DNA content using SYBR green in vitro
# Type: functional
row,SMILES,inhibition
1,O=C(Nc1ccc(Cl)cc1)N[C@H]1CCN(CCCCCNC(=O)C2CC2c2ccc(Cl)c(Cl)c2)C1 (stereo partly drawn),8.02%
2,COc1ccc(CNC2CCN(C)CC2)cc1-c1ccc(S(=O)(=O)NCc2ccccc2)c(C)c1,7.94%
3,Cc1cc(OCC2CCN(c3ncc(C(=O)Nc4ccccc4)cc3Cl)CC2)ccc1F,0.4%
4,CC(C)c1ccc(C2CCN(CCCCNC(=O)c3ccc(NC(=O)c4ccc(C(F)(F)F)cc4)cc3)CC2)c(O)c1,1.92%
5,O=C1O[C@H](c2ccccc2)[C@H](c2ccccc2)N(C(=O)OCc2ccccc2)[C@H]1Cc1ccccc1C1CCCC1,1.27%
6,O=C(/C=C/c1ccc(Cl)c(Cl)c1)NCCCCCN1CCC(NC(=O)Nc2ccc(OC(F)F)cc2)CC1,5.2%
7,CN(C)c1ccc(-c2ccc(C(=O)NC3CCN(Cc4ccc(F)cc4)CC3)s2)cc1,3.76%
8,COc1ccc(C)c(Nc2ccnc(Nc3cccc(-c4nc5ccccc5[nH]4)c3)n2)c1,2.68%
9,O=C(Cn1c(SCc2cccc(F)c2F)cc(=O)c2ccccc21)N(Cc1ccc(-c2ccc(C(F)(F)F)cc2)cc1)C1CCN(CCO)CC1,-1.32%
10,CCc1ccc(CN2CCC(NC(=O)c3ccc(-c4ccccc4F)s3)CC2)cc1,-5.91%
11,CN(C)CCCOc1c(C(C)(C)C)cc(-c2cc(C(C)(C)C)c(OCCCN(C)C)c(C(C)(C)C)c2)cc1C(C)(C)C,3.12%
12,C[C@@H](Oc1cc(-n2cnc3ccc(NC(=O)CCN4CCCCC4)cc32)sc1C(N)=O)c1ccccc1Cl,-0.04%
13,O=C1Nc2cccc3c2C1(CCCCCN1CCC(c2c[nH]c4ccncc24)CC1)CCC3 (stereo not drawn),-0.95%
